# Activity calls are given as the source filed them. How the calls were made is not given here.
# System: HIV-1 nucleocapsid protein NCp7 (binding to TG oligonucleotide)
# Experiment: HIV Nucleocapsid (AID 346);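 further: potency is for inhibitors that block NC binding and lower polarization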
# Conditions: HIV-1 NC / fluorescein-TGTGTGTG probe, fluorescence polarization
# How it was run: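 10 nM TG4xF probe with 100 nM nucleocapsid protein in high-salt Hepes pH 7.5 (250mM NaCl) containing 1uM ZnCl2 and reducing agents. Compound inhibition of binding was read as fluorescein polarization after 1 hr at room temperature.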
# Potency means the concentration at half of the fitted maximal effect.
row,Compound,Potency
1,COc1ccccc1CNc1ncncc1-c1cccc(C#N)c1,> 20 µM (inactive)
2,COCCn1c(=O)c(-c2ccc(F)cc2)nc2cnc(N3CCOCC3)nc21,> 20 µM (inactive)
3,N#Cc1ccccc1-c1nc(NCCN2CCOCC2)c2ccccc2n1,> 20 µM (inactive)
4,FC(F)(F)c1ccccc1-c1nccc(NCc2ccccc2)n1,> 20 µM (inactive)
5,Cc1ccccc1-c1cncnc1NCc1cccnc1,> 20 µM (inactive)
6,O=C(c1csnn1)N1CCC[C@@]2(CCN(Cc3nccs3)C2)C1,> 20 µM (inactive)
7,CS(=O)(=O)N1CCC[C@@]2(CCN(C(=O)Nc3cccc(C#N)c3)C2)C1,> 20 µM (inactive)
8,COCCn1c(=O)c(-c2ccc(F)cc2)nc2cnc(Oc3ccc(OC)cc3)nc21,> 20 µM (inactive)
9,Cn1cc(-c2nc3cnc(N4CCOCC4)nc3n(CCC#N)c2=O)c2ccccc21,> 4 µM (inactive)
10,O=c1c(-c2ccc(Cl)cc2)nc2cnc(N3CCOCC3)nc2n1-c1ccccc1,> 20 µM (inactive)
11,COc1ccccc1CN1CCCC2(CCN(C(=O)c3cccc(F)c3)CC2)C1,> 20 µM (inactive)
12,CC(=O)NCCNc1ncnc2ccc(-c3ccc(C(=O)N(C)C)cc3)cc12,> 20 µM (inactive)
13,COCCn1c(=O)c(CCc2ccccc2)nc2cnc(Nc3ccccc3)nc21,> 20 µM (inactive)
14,N#CCCn1c(=O)c(-c2ccc(Cl)cc2)nc2cnc(Nc3ccccc3)nc21,> 20 µM (inactive)
15,O=C(c1csnn1)N1CCC2(CC1)CCN(c1cccc(-c3ccccc3)c1)CC2,> 20 µM (inactive)
